Assay outcomes: PubChem BioAssay, National Center for Advancing Translational Sciences (NCATS)
Lamin A splicing: modulators of lamin A splicing. HeLa LMNA splicing GFP/RFP minigene ratio, 48 h. AID 1487. actives 0.01% (n = 200,000). Potency, µM (highest dose often 46.1 µM), inactives show at the top dose ratio change, negative = inhibition, most hits filed as inhibitors; active = well fitted inhibition curve with a large enough effect in the signal ratio, with a control signal flat, not every such curve was filed as active; inconclusive = small, poorly fitted or top-dose-only effect, or effect the other way, or a change in a side signal; the % refers to the signal ratio; also: potency is read from the fitted curve at half-maximal effect
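S3 HeLa cells stably expressing lamin A-EGFP splicing minigene plus DsRed2, 600 cells/well, 48 h compound exposure at 37C. Laser-scanning cytometry; analysed as GFP (500-530 nm)/RFP (575-640 nm) total intensity ratio; 0.5% DMSO vehicle.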
PNC inhibitor: inhibitors of perinucleolar compartment assembly; actives 3.1% (n = 140,000); activity change (PNC), negative = inhibition, % at 10 µM; PC3M PTB-GFP, PNC prevalence imaging, 16 h; stronger effect = lower value; AID 2417;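 active = readout at or below -70, meaning at least 70% loss of cells showing the perinucleolar compartment, a nuclear body marking cancer cells; inconclusive = readout between -30 and a set limit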;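 also: plate controls were DMSO wells for no effect and camptothecin positive control wells for full effect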
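PC3M cells stably expressing PTB-GFP, 750–1000 cells/well, treated 16 h at 37 °C with compound (23 nl of library stock), in duplicate. After paraformaldehyde fixation and Hoechst stain, imaged at 20x; PNC prevalence scored by image analysis.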
KinaseGlo FLuc: counter-screen: inhibitors of Kinase-Glo firefly luciferase. Kinase-Glo luciferase, ATP luminescence, 8 min. actives 0.28% (n = 200,000). Potency, µM (top dose mostly 38.3 µM), for inactives: at the highest dose activity change, negative = inhibition, usual class: inhibitors. AID 1379. Q27757; active = well fitted inhibition curve with a large enough effect; inconclusive = small, poorly fitted or top-dose-only effect; also: potency is read from the fitted curve at half-maximal effect; nearly all actives have a fitted effect of over 60% in size
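Substrate mix (final 50 mM imidazole pH 7.2, 50 mM KCl, 7 mM MgCl2, 10 uM ATP, 0.01% Tween 20, 0.05% BSA) plus pin-tool compound, then Kinase-Glo detection mix; 8 min ambient, luminescence read.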
IMPase inh: cell-permeable inhibitors of inositol monophosphatase (IMPase); CHO-M1 cells, IP1 accumulation, HTRF TR-FRET ratio; inhibition (IP1 accumulation), % at 46.1 µM; 120,000 tested, under 10 active; AID 901; active = well fitted curve in the direction sought with a large enough effect in the signal ratio, not every such curve was filed as active; inconclusive = small, poorly fitted or top-dose-only effect, or a change in a side signal; inactive = no such curve, though single readings can be large or run the other way; the % refers to the signal ratio;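 also: cells stimulated with carbachol in lithium chloride buffer; plate controls were DMSO basal wells for no effect and reference inhibitor wells for full effect; higher means more IMPase inhibition seen as more IP1 and lower FRET ratio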
Target sequence (P97697 whole entry, looked up): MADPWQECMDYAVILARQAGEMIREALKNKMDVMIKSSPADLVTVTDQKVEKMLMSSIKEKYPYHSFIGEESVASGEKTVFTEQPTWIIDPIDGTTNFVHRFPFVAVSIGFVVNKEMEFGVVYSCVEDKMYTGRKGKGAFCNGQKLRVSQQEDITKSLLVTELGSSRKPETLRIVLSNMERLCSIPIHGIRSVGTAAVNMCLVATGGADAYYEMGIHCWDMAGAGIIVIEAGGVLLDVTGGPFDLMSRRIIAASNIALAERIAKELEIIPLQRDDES
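Cellular IMPase inhibition is scored as a rise in cytosolic IP1, detected by competitive TR-FRET between d2-labelled IP1 and a europium anti-IP1 antibody. M1-expressing CHO cells were stimulated with carbachol for 30 min at 37C, with lithium (50 mM LiCl) present in the buffer.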
HPGD block: blocks human HPGD enzyme activity; P15428; purified HPGD, NADH fluorescence kinetic, PGE2 substrate; Potency, µM, inactives show at the top dose activity change, negative = inhibition, actives largely listed as inhibitors; actives 4.3% (n = 150,000); also: potency is read from the fitted curve at half-maximal effect
Target sequence (P15428 whole entry, looked up): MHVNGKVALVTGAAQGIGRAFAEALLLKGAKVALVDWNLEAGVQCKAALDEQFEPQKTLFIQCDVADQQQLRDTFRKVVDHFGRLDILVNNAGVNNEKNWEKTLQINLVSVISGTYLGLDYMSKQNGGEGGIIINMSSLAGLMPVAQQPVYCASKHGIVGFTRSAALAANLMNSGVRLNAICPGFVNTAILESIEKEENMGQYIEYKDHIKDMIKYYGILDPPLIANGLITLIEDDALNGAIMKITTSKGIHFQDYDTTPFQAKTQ
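NADH formation kinetics: reaction with 30 uM PGE2 and 1 mM NAD+ (final), 20 nM enzyme, Tris-HCl pH 8 with Tween 20, after 15 min compound preincubation at room temperature. Fluorescence change, last versus first of five reads.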
ALDH1A1 block: inhibitors of human aldehyde dehydrogenase 1A1; P00352; Purified ALDH1A1, NADH fluorescence, propionaldehyde substrate; Potency, µM (doses to about 75.3 µM), for the others: top-dose activity, negative = inhibition, hits mostly inhibitors; actives 7.3% (n = 220,000); AID 1030;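 also: potency is read from the fitted curve at half-maximal effect; plate controls were no enzyme wells and a reference inhibitor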
An asterisk follows results filed as active; [ ] = dose if it differs, or a comment. The list is not random: actives were taken first. Their share in the collection is about 10%. Unless noted, calls follow the shape of the dose curve; as a rule, active = well fitted inhibition curve with a large enough effect (not every such curve was filed as active); inconclusive = small, poorly fitted or top-dose-only effect, or another doubt; inactive = no such curve, though single readings can be large or run the other way. Unless noted, % is scaled to controls: 0 for no effect and ±100 for the full control effect.

Screening Clc1ccccc1-c1nn2c(Cn3cnc4ccccc43)nnc2s1 returned Lamin A splicing -6%, PNC inhibitor -5, KinaseGlo FLuc 0%, IMPase inh 7, HPGD block 14µM* and ALDH1A1 block 20µM*.
For CC(C)N(Cc1ccccc1)S(=O)(=O)c1ccc(N2CCCCS2(=O)=O)cc1 the results were Lamin A splicing -5%[46 µM].
For Cc1ccc(S(=O)(=O)Cn2nnnc2C(C(C)C)N2CCc3ccccc3C2)cc1 (stereo not given) the results were Lamin A splicing 10%, PNC inhibitor inconclusive, KinaseGlo FLuc 0%, IMPase inh 5, HPGD block -29% and ALDH1A1 block 10µM*.
Screening CCc1nc(N[C@@H](Cc2c[nH]c3ccccc23)C(=O)O)c2oc3ccccc3c2n1 returned Lamin A splicing -2%, PNC inhibitor 16, KinaseGlo FLuc -1%, IMPase inh 6, HPGD block -1% and ALDH1A1 block 3%.
For Cc1ccc(-c2cc(NC(=O)CCl)n(-c3ccccc3)n2)cc1 the results were Lamin A splicing inconclusive, PNC inhibitor inconclusive, KinaseGlo FLuc -5%, IMPase inh -2, HPGD block -10% and ALDH1A1 block 0.5µM*.
Screening COc1cccc(OC)c1C(=O)Nc1cc(Cl)ccc1N1CCOCC1 returned Lamin A splicing -5%, PNC inhibitor 19, KinaseGlo FLuc 1%, IMPase inh 4, HPGD block -3% and ALDH1A1 block -4%.
Cc1noc(/C=C/c2nn(C)cc2Cl)c1[N+](=O)[O-] was read as ALDH1A1 block 8.9µM*.
Screening O=C(c1ccc(Br)o1)N(Cc1ccccc1)Cc1ccccc1 returned Lamin A splicing inconclusive, PNC inhibitor 11, KinaseGlo FLuc 2%[39.9 µM], HPGD block -18% and ALDH1A1 block 0.79µM*.
`CC(C)Oc1ccc(CNC(=O)c2ccc3c(c2)N(C)C(=O)C2CCCCN32)cc1` (stereo not given) gave Lamin A splicing -28%[46 µM].
`O=C1C2C3C=CC(C4CC34)C2C(=O)N1/N=C/c1ccc(-c2ccc(F)cc2[N+](=O)[O-])o1` (stereo not given) gave Lamin A splicing -22%, PNC inhibitor inconclusive, KinaseGlo FLuc 1%, IMPase inh 9, HPGD block 20µM* and ALDH1A1 block inconclusive.
Screening CN(C)c1ccc(C(CNC(=O)Cc2ccc(Cl)cc2)N2CCOCC2)cc1 (stereo not given) returned Lamin A splicing -20%[46 µM].
For COc1cccc(C2=NOC(C(=O)Nc3ccc(OC)c(OC)c3)C2)c1 (stereo not given) the results were Lamin A splicing 9%, PNC inhibitor 7, KinaseGlo FLuc -2%, IMPase inh 3, HPGD block -13% and ALDH1A1 block -3%.
For COc1ccc(-c2cc(=O)c3c(O)c(OC)c(OC)c(OC)c3o2)cc1OC the results were Lamin A splicing inconclusive, KinaseGlo FLuc 1%, HPGD block -14% and ALDH1A1 block 20µM*.
CC(C)OC(=O)CN1C(=O)C(C)(C)Oc2ccc(C(=O)NC3CC3)cc21 was read as Lamin A splicing 3%, PNC inhibitor inconclusive, KinaseGlo FLuc -3%, IMPase inh 0, HPGD block -13% and ALDH1A1 block 11µM*.
`CCC(C)C(=O)OC1CCC=C2C=CC(C)C(CCC3CC(O)CC(=O)O3)[C@@H]21` (stereo not given in full) gave Lamin A splicing inconclusive, KinaseGlo FLuc -2%, HPGD block 3% and ALDH1A1 block -11%.
O=C(NCCOC(=O)c1ccncc1)c1ccccc1 was read as Lamin A splicing 0%, PNC inhibitor -6, KinaseGlo FLuc -1%, IMPase inh 3, HPGD block -8% and ALDH1A1 block 10%.
`COc1ccc(/C=N/NS(=O)(=O)c2ccccc2)cc1OS(=O)(=O)c1ccccc1` gave Lamin A splicing -2%, PNC inhibitor -24, KinaseGlo FLuc 6%, IMPase inh -1, HPGD block -6% and ALDH1A1 block inconclusive.
Screening CCn1c(SCc2ccccc2)nnc1C1CCCCC1 returned Lamin A splicing -4%, PNC inhibitor -6, IMPase inh 3 and ALDH1A1 block inconclusive.
For c1ccc(OCc2nn3c(Cn4nnc5ccccc54)nnc3s2)cc1 the results were Lamin A splicing 22%, PNC inhibitor -13, KinaseGlo FLuc -2%, IMPase inh -9, HPGD block 8.9µM* and ALDH1A1 block 7.9µM*.
`CNC(=O)Nc1cccc(C(F)(F)F)c1` gave Lamin A splicing -8%, PNC inhibitor -100*, KinaseGlo FLuc 2%, IMPase inh -2, HPGD block -10% and ALDH1A1 block 1%.
Screening CO[C@H]1COC(=O)CCC[C@H](C)[C@@H](OC)COC(=O)C/C=C\[C@@H]1C returned ALDH1A1 block 12%[13.5 µM].
Screening CO[C@@H]1/C=C\CC(=O)N2CCC[C@@H]2C(=O)OC[C@@H](C)C(=O)OC[C@H]1C returned ALDH1A1 block 13%[13.5 µM].
`COc1cnn(-c2ccccc2)c(=O)c1SCc1ccc(Cl)cc1Cl` gave Lamin A splicing 22%, PNC inhibitor inconclusive, KinaseGlo FLuc -3%, IMPase inh 11, HPGD block -11% and ALDH1A1 block inconclusive.
`CC(=O)c1cnc2cc(-c3ccccc3)nn2c1C` gave Lamin A splicing -5%, PNC inhibitor inconclusive, KinaseGlo FLuc -3%, IMPase inh 1, HPGD block inconclusive and ALDH1A1 block inconclusive.
`S=C(Nc1ccc2nsnc2c1)N1CCCC1` gave Lamin A splicing -21%[46 µM], KinaseGlo FLuc -28% and ALDH1A1 block 25µM*.
O=C(NCc1cccc(Cl)c1)C1CCCN(c2nn3cc(-c4ccc(F)cc4)nc3s2)C1 (stereo not given) was read as Lamin A splicing -5%[46 µM].
For COc1cccc(C(=O)N2CCN(Cc3cccc(F)c3)CC2)c1 the results were Lamin A splicing 0%, PNC inhibitor -6, KinaseGlo FLuc -3%, IMPase inh 8, HPGD block -1% and ALDH1A1 block 18µM*.
For COC(=O)c1cn(C(=O)c2ccco2)c2ccccc12 the results were Lamin A splicing 4%, PNC inhibitor 46, KinaseGlo FLuc -6%, IMPase inh -5, HPGD block -8% and ALDH1A1 block -3%.
O=C(O)Cc1cc(I)c(Oc2cc(I)c(O)c(I)c2)c(I)c1 was read as Lamin A splicing -9%, KinaseGlo FLuc -7%, HPGD block -5% and ALDH1A1 block -6%.
CO[C@@H]1/C=C\O[C@]2(C)Oc3c(C)c(O)c4c(O)c(c(CN5CCN(C)CC5)c(O)c4c3C2=O)NC(=O)/C(C)=C\C=C[C@@H](C)[C@@H](O)[C@H](C)[C@@H](O)C(C)[C@H](OC(C)=O)[C@@H]1C (stereo not given in full) was read as KinaseGlo FLuc -2%[7.66 µM], HPGD block -12% and ALDH1A1 block 10%[13.5 µM].
`Cc1ccccc1CNC(=O)C1=Cc2ccccc2OC1` gave Lamin A splicing 2%[46 µM].
